Data: PubChem BioAssay (NCATS)
Results filed as inconclusive are left out. The source made the active and inactive calls. Calls follow the shape of the dose curve; as a rule, active = well fitted curve in the direction sought with a large enough effect; inconclusive = small, poorly fitted or top-dose-only effect, or another doubt; inactive = no such curve, though single readings can be large; an effect the other way counts as inactive or inconclusive.

How the values were obtained:
[1] = Cell Viability - LYMP2-004 (AID 966); also: nearly all actives have a fitted effect of over 65% in size
How it was run: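 Viable-cell number estimated from ATP luminescence (CellTiter-Glo) in 2500 human lymphoblastoid cells/well after 24 hr at 37 C with compound. AC50 fitted to the standard Hill equation.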

[2] = Cell Viability - LYMP2-005 (AID 967); also: series mostly up to about 92 µM
How it was run: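 Human lymphoblastoid LYMP2-005 cells, 2,500 per well in complete medium, rested 5 h at 37C then compound-treated 24 h at 37C. Intracellular ATP read by CellTiter-Glo luminescence after 30 min at room temperature; AC50 from Hill-equation fits of concentration-response data.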

[3] = Cell Viability - LYMP2-009 (AID 968); also: series mostly up to about 92 µM; nearly all actives have a fitted effect of over 55% in size
[4] = Cell Viability - LYMP2-011 (AID 969);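 also: cells exposed to compound for 24 hours; nearly all actives have a fitted effect of over 60% in size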
How it was run: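 Cells seeded at 2500 per well rest 5 hr before compound addition, then incubate 24 hr at 37 C. CellTiter-Glo reagent is added for 30 min at room temperature before luminescence detection.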

[5] = Cell Viability - LYMP2-013 (AID 970); also: series mostly up to about 92 µM; nearly all actives have a fitted effect of over 55% in size
How it was run: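 In complete culture medium, human lymphoblastoid cells were dosed for 24 hr at 37 C, with tetraoctylammonium bromide (6.4pM to 92 uM) as positive control. Viability reflects luciferase-based ATP signal; AC50 derived from concentration-response curves.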

[6] = Cell Viability - LYMP2-015 (AID 971); also: nearly all actives have a fitted effect of over 55% in size
How it was run: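 AC50 values reflect Hill-model fits of ATP-based luminescence (CellTiter-Glo) from a human lymphoblastoid line, 2500 cells/well, treated 24 hr at 37 C.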

[7] = Cell Viability - LYMP2-017 (AID 972);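 also: series mostly up to about 92 µM; cells exposed to compound for 24 hours at 37 °C; nearly all actives have a fitted effect of over 55% in size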
How it was run: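 In this qHTS format, lymphoblastoid cells in complete medium receive test compound for a day at 37 C before ATP content is quantified by luciferase luminescence. Reported AC50 figures come from standard Hill-equation curve fitting.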

[8] = Cell Viability - LYMP2-019 (AID 973); also: nearly all actives have a fitted effect of over 55% in size
How it was run: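 AC50 values come from Hill-equation modelling of qHTS concentration-response curves, where viability is measured as luciferase-based ATP luminescence in the lymphoblastoid line after 24 hr compound exposure in complete culture medium.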

[9] = Cell Viability - LYMP2-023 (AID 975)
How it was run: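 In this qHTS, ATP-based luciferase luminescence (CellTiter-Glo) is quantified in human lymphoblastoid cells after 24 hr compound treatment at 37 C; tetraoctylammonium bromide serves as positive control. Concentration-response curves are Hill-fitted to give AC50.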

[10] = Cell Viability - LYMP2-021 (AID 974)
How it was run: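 In qHTS format, compounds are tested against 2500 lymphoblastoid cells per well for 24 h; viable cell number is inferred from ATP-driven luciferase light, and Hill-equation fitting yields AC50 values.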

Measured: Potency

CC(C)(O)C(=O)O
inactive: [1] | [2] | [3] | [4] | [5] | [6] | [7] | [8] | [9]

CCc1ccccc1O
inactive: [1] | [2] | [3] | [4] | [6] | [7] | [8] | [10] | [9]

CCCCOCCOCCSC#N
inactive: [1] | [2] | [3] | [4] | [5] | [6] | [7] | [8] | [9]

O=C(O)c1ccc(CO)o1
inactive: [1] | [2] | [3] | [4] | [5] | [6] | [9]

CC(C)(C)OC=O
inactive: [1] | [2] | [3] | [4] | [5] | [6] | [7] | [9]

C=C(C)C(=O)OCCCCCC
inactive: [1] | [2] | [3] | [4] | [5] | [6] | [7] | [8] | [9]

FB(F)F
inactive: [1] | [2] | [3] | [4] | [5] | [6] | [7] | [8] | [10] | [9]

COc1ccc(N=[N+]([O-])c2ccc(OC)cc2)cc1
inactive: [1] | [2] | [3] | [4] | [5] | [6] | [7] | [8] | [9]

CCC(C)(C)OC
inactive: [1] | [2] | [3] | [4] | [5] | [6] | [7] | [8] | [10] | [9]

O=C(O)c1ccc(Cl)cc1Cl
inactive: [1] | [2] | [3] | [4] | [5] | [6] | [7] | [8] | [9]

CCCC(C)CO (stereo not given)
inactive: [1] | [2] | [3] | [4] | [5] | [6] | [7] | [8] | [9]

C=CCOC(=O)CCCCCCCC
inactive: [1] | [2] | [3] | [4] | [5] | [7] | [8] | [10] | [9]

O=[N+]([O-])c1cccc(C(F)(F)F)c1
inactive: [1] | [2] | [3] | [4] | [5] | [6] | [7] | [8] | [10] | [9]

CC(C)CO
inactive: [1] | [2] | [3] | [4] | [6] | [7] | [8] | [10] | [9]

CC/C=C1/OC(=O)c2ccccc21
inactive: [1] | [2] | [3] | [4] | [5] | [6] | [7] | [8] | [10] | [9]

CCOCCOCC
inactive: [1] | [2] | [3] | [4] | [5] | [6] | [7] | [8] | [9]

Nc1nc(-c2ccccc2)cs1
inactive: [1] | [2] | [3] | [4] | [5] | [6] | [7] | [8] | [10] | [9]

CCCCCCC(=O)O
inactive: [1] | [2] | [3] | [4] | [5] | [6] | [7] | [8] | [9]

CCC=O
inactive: [1] | [2] | [3] | [4] | [6] | [7] | [8] | [10] | [9]

Cc1ccc(C#N)cc1
inactive: [1] | [2] | [3] | [4] | [5] | [6] | [7] | [8] | [9]

Nc1ccc([N+](=O)[O-])c(N)c1
inactive: [1] | [2] | [3] | [4] | [5] | [6] | [7] | [8] | [9]

Cc1c(N)cccc1[N+](=O)[O-]
inactive: [1] | [2] | [3] | [4] | [5] | [6] | [7] | [8] | [9]

O=CNc1ccccc1
inactive: [1] | [2] | [3] | [4] | [5] | [6] | [7] | [8] | [9]

CCC(=O)/C=C/C1C(C)=CCCC1(C)C (stereo not given)
inactive: [1] | [2] | [3] | [4] | [5] | [6] | [7] | [10] | [9]

c1ccc2n[nH]nc2c1
inactive: [1] | [2] | [3] | [4] | [5] | [6] | [7] | [8] | [10] | [9]

CC#N
inactive: [1] | [2] | [3] | [4] | [5] | [6] | [7] | [8] | [9]

CCCCC(CC)COC(=O)CCCCC(=O)OCC(CC)CCCC (stereo not given)
inactive: [1] | [2] | [3] | [4] | [5] | [6] | [7] | [8] | [9]

Cc1cscn1
inactive: [1] | [2] | [3] | [4] | [5] | [7] | [8] | [9]

O=C(O)c1ccccc1C(=O)O
inactive: [1] | [2] | [3] | [4] | [5] | [6] | [7] | [8] | [9]

NC(=O)CCCCC(N)=O
inactive: [1] | [2] | [3] | [4] | [5] | [6] | [7] | [8] | [10] | [9]

C=C(C)C(N)=O
inactive: [1] | [2] | [3] | [4] | [5] | [6] | [7] | [8] | [10] | [9]

C/C(C=O)=C/c1ccccc1
inactive: [1] | [2] | [3] | [4] | [5] | [7] | [8] | [10] | [9]

CCc1ccccc1
inactive: [1] | [2] | [3] | [4] | [5] | [6] | [7] | [8] | [9]

OC(CCl)CCl
inactive: [1] | [2] | [3] | [4] | [5] | [6] | [7] | [8] | [9]

C=CCCCCCC
inactive: [1] | [2] | [3] | [4] | [5] | [6] | [7] | [8] | [9]

CCCCCCCN
inactive: [1] | [2] | [3] | [4] | [5] | [6] | [7] | [8] | [9]

CC(C)(C)OCC1CO1 (stereo not given)
inactive: [1] | [2] | [3] | [4] | [5] | [6] | [7] | [8] | [9]

C/C=C1\CC2C=CC1C2 (stereo not given)
inactive: [1] | [2] | [3] | [4] | [6] | [7] | [8] | [10] | [9]

c1ccc(Oc2ccccc2)cc1
inactive: [1] | [2] | [3] | [4] | [6] | [7] | [8] | [9]

CCC(C)=O
inactive: [1] | [2] | [3] | [5] | [6] | [7] | [8] | [10] | [9]

Cc1cccc2sc(N)nc12
inactive: [1] | [2] | [3] | [5] | [6] | [7] | [8] | [10] | [9]

O=[N+]([O-])c1cccc(Cl)c1
inactive: [1] | [2] | [3] | [5] | [6] | [7] | [8] | [10] | [9]

CCCCC=O
inactive: [1] | [2] | [3] | [4] | [6] | [7] | [8] | [10] | [9]

COc1ccc(N)c(OC)c1
inactive: [1] | [2] | [3] | [5] | [6] | [7] | [8] | [10] | [9]

CCCC(Cl)CCCC(Cl)CCC(Cl)CCC(Cl)CCC(Cl)CCCC(Cl)CCC (stereo not given)
inactive: [1] | [2] | [3] | [4] | [6] | [7] | [8] | [10] | [9]

Cc1ccco1
inactive: [1] | [2] | [3] | [4] | [6] | [7] | [8] | [10] | [9]

CC(=O)c1cc(C)oc1C
inactive: [1] | [2] | [3] | [5] | [6] | [7] | [8] | [10] | [9]

Clc1ccc(Cl)c(Cl)c1Cl
inactive: [1] | [2] | [3] | [4] | [6] | [7] | [8] | [10] | [9]

c1ccc2c(c1)ccc1ncccc12
inactive: [1] | [2] | [3] | [5] | [6] | [7] | [8] | [10] | [9]

C=CCCCCCCC=C
inactive: [1] | [2] | [3] | [5] | [6] | [7] | [8] | [10] | [9]

NC(=S)NNC(N)=S
inactive: [1] | [2] | [3] | [5] | [6] | [7] | [8] | [10] | [9]

Cc1ccc2ncccc2c1
inactive: [1] | [2] | [3] | [4] | [6] | [7] | [8] | [10] | [9]

CC(C)=C1CCC(C)CC1=O (stereo not given)
inactive: [1] | [2] | [3] | [4] | [6] | [7] | [8] | [10] | [9]

CC(=O)Nc1cccc(N)c1
inactive: [1] | [2] | [3] | [4] | [6] | [7] | [8] | [10] | [9]

C=CCCCC
inactive: [1] | [2] | [3] | [5] | [6] | [7] | [8] | [10] | [9]

Cc1cc([N+](=O)[O-])ccc1N
inactive: [1] | [2] | [3] | [5] | [6] | [7] | [8] | [10] | [9]

CC(=O)OC(C)C
inactive: [1] | [2] | [3] | [4] | [6] | [7] | [8] | [10] | [9]

CCOc1cc(OCC)c(C(C)=O)cc1OCC
inactive: [1] | [2] | [3] | [5] | [6] | [7] | [8] | [10] | [9]
